One assay addresses Albumin (Bos taurus) (UniProt P02769). The assay is described as follows: compounds binding labelled BSA control protein – biochemical, small-molecule microarray, Alexa647 label, 635/667 nm fluorescence, artefact control for SMM control protein annotation, profiling panel (AID 1118).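 Note: score merges 667 nm emission intensity and signal-to-noise per printed compound spot.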 The conditions noted are these: BSA-A647 binding, fluorescence 635 nm, higher = more signal.
The nature of assay [1]: probe aXIP binding to arrayed compounds – biochemical, NeuroSMM set, 635/667 nm fluorescence, primary screen (AID 1119).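 Note: probe is the protein aXip251-270 applied at 1 µg/mL to compound-printed slides; binding of probe to printed compounds measured as 667 nm fluorescence plus signal to noise.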 The conditions noted are these: small-molecule microarray, higher = more signal, called active from +8 up or from −8 down.
Assay [2] can be described thus: probe aNOTCH3 binding on compound microarray – biochemical, small-molecule microarray, 635/667 nm fluorescence, primary screen (AID 1120).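 Note: probe is a biotin-tagged antibody raised against NOTCH3 rather than NOTCH3 protein; score merges spot fluorescence near 667 nm with spot signal to noise.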 The conditions noted are these: higher = more signal.
Assay [3] is described as follows: probe aNOTCH2 binding on compound microarray – biochemical, small-molecule microarray, 635/667 nm fluorescence, primary screen (AID 1121).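 Note: score merges feature fluorescence read at 667 nm with its signal to noise.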 Conditions: higher = more signal.
Assay [4] addresses Carbonic anhydrase 2 (Homo sapiens) (UniProt P00918). The assay is described as follows: compounds binding carbonic anhydrase 2 – biochemical, small-molecule microarray, Alexa647-labelled CAII, profiling panel (AID 1122). The conditions noted are these: CAII-A647 binding fluorescence, higher = more signal.
Assay [5] can be described thus: COS7 lysate on small-molecule microarray, probe aHis, 635 nm (AID 1123).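 Note: z-score combines 667nm fluorescence intensity with signal-to-noise per printed compound spot.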 The conditions noted are these: COS7 cell lysate, fluorescence, higher = more signal.
Assay [6] is described as follows: probe aLAP1 signal on lysate-treated microarray – cell lysate, small-molecule microarray, COS7 lysate, primary screen (AID 1124).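 Note: lysate comes from COS7 cells expressing LAP1 and is applied at 0.3 µg/mL; score merges spot fluorescence near 667 nm with signal-to-noise over triplicate slides.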 The conditions noted are these: probe aLAP1, fluorescence, higher = more signal.
The subject of another assay is Sam68 (KHDRBS1). The assay is described as follows: compounds binding KHDRBS1 protein – biochemical, small-molecule microarray, 635 nm fluorescence, primary screen (AID 1125).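 Note: score merges 667 nm channel intensity with signal to noise over triplicate slides.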 The conditions noted are these: higher = more signal.
Assay [7] relates to Chordin-like protein 2 (CHRDL2). The assay is described as follows: compounds binding chordin-like 2 – biochemical, small-molecule microarray, 635 nm fluorescence, primary screen (AID 1126).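 Note: printed compound slides probed with Chrdl2 protein at 4 µg/mL for 1 h at 4 C; score merges 667 nm emission intensity with signal to noise over three replicate slides.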 Conditions: fluorescence 635 nm, higher = more signal.
Assay [8] addresses Concanavalin-A (Canavalia ensiformis) (UniProt P02866). The assay is described as follows: compounds binding concanavalin A lectin – biochemical, small-molecule microarray, Alexa647 label, 635 nm, artefact control for SMM control protein annotation, primary screen (AID 1127).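 Note: z combines 667 nm emission intensity with signal-to-noise across three replicate slides.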 The conditions noted are these: ConA-A647 binding fluorescence, higher = more signal.

Active and inactive are the calls of the source.

Sequence of Concanavalin-A (Canavalia ensiformis) (P02866 whole entry, looked up): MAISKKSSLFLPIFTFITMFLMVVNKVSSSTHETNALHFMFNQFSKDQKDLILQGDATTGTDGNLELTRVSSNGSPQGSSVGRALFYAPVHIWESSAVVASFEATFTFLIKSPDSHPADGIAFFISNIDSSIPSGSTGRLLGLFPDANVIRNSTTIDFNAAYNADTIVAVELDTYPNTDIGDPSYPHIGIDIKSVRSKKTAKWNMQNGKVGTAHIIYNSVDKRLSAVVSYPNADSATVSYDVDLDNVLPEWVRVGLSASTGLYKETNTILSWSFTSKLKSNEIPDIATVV
Sequence of Albumin (Bos taurus) (P02769 whole entry, looked up): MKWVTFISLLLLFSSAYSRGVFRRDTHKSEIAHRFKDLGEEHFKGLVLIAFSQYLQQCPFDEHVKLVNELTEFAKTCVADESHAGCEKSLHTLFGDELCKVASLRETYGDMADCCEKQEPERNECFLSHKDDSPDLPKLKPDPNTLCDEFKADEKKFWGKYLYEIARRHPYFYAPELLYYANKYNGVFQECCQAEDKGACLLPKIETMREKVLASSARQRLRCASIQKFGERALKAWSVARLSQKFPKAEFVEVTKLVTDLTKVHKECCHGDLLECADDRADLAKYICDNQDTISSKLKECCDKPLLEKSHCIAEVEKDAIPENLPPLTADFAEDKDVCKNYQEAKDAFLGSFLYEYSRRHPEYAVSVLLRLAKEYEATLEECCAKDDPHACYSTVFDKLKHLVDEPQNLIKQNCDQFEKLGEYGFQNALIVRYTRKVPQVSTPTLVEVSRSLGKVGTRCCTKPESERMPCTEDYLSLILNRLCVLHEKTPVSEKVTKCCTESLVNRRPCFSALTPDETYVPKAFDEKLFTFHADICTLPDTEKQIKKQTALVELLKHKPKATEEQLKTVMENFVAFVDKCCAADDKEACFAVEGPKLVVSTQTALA

Consider `CC(C)(C)N1C(=O)[C@H]2[C@H]3[C@H](O)C=CC(=O)[C@@H]3CC[C@H]2C1=O`, for which the composite z-score with Albumin (Bos taurus) was -0.161; in assay [2] it was -0.0584; in assay [3], 0.0098; in assay [4], -0.0943; in [5], -0.463; in assay [6], 0.632. Further, the composite z-score was -0.0221 in the assay on Sam68 (KHDRBS1), 0.311 in [7] and 0.607 in assay [8]. In [1], the composite Z-score is 0.913 (inactive).
`CCCNC(=O)OC[C@H]1O[C@H](CCON=C(C)CCN2CCc3nc(CC)c(CC)cc3C2)C=C[C@@H]1Oc1ccc(OC)cc1`: the composite z-score with Albumin (Bos taurus) was 0.322; in assay [2] it was 0.105; in assay [3], -0.14; in [4], -0.164; in [5], 0.176; in [6], 0.0186. For the same compound, the composite z-score with Sam68 (KHDRBS1) was 0.285; in [7], -0.0024; in [8], 0.0004. The composite Z-score in assay [1] was 0.0421 (inactive).
For `CO[C@@H]1COC(=O)CC=C[C@H](C)[C@H](OC)COC(=O)[C@H](C)NC(=O)CC=C[C@H]1C`, the composite z-score with Albumin (Bos taurus) was -0.837; in assay [2] it was -0.0043; in assay [3] it was -0.118; in [4], -0.481; in assay [5] it was -0.448; in assay [6], -0.134. The composite z-score in the assay on Sam68 (KHDRBS1) is 0.786; in [7] it was 0.896; in assay [8], -1.76. The composite Z-score in [1] was 1.11 (inactive).
Turning to `O=C1C[C@@H](O)[C@@H](O)[C@@H]2[C@@H]3C(=O)N(c4cccc(Oc5ccccc5)c4)C(=O)[C@@H]3CC[C@H]12`, the composite z-score in the assay with Albumin (Bos taurus) is 0.332; in assay [2], -0.085; in [3], -0.137; in [4], -0.0963; in assay [5], 0.104; in [6] it was 0.183. In addition, the composite z-score is 0.21 in the assay with Sam68 (KHDRBS1), 0.455 in [7] and 0.505 in [8]. The composite Z-score in assay [1] is 0.454 (inactive).
`C[C@H]1Cc2c(COc3ccccc3)nc3c(c2CO1)CN(CCOc1ccccc1)CC3`: the composite z-score was -0.16 in the assay with Albumin (Bos taurus); 0.0282 in [2]; -0.0746 in [3]; 0.635 in assay [4]; 1.14 in assay [5]; 0.282 in assay [6]. Further, the composite z-score in the assay with Sam68 (KHDRBS1) was determined as 1.32; in assay [7] it was 0.522; in assay [8] it was 1.08. In addition, the composite Z-score in [1] is -0.711 (inactive).
Regarding `COC(=O)NCC=Cc1nc(CCCO)co1`, the composite z-score with Albumin (Bos taurus) was 0.782; in [2], -0.0362; in assay [3] it was -0.153; in assay [4], -0.0958; in [5], 0.549; in assay [6] it was 0.215. Besides, the composite z-score in the assay with Sam68 (KHDRBS1) was 0.559; in [7], 0.809; in assay [8], 0.161. Further, the composite Z-score in assay [1] is 0.678 (inactive).
As for `COC(=O)CC=C[C@@H](C)[C@@H](C=NO[C@@H](C)c1cn([C@H](CO)Cc2ccccc2)nn1)OC`, the composite z-score is 0.943 with Albumin (Bos taurus); -0.0069 in assay [2]; -0.103 in [3]; -0.225 in [4]; -0.274 in assay [5]; 0.137 in [6]. The values for the composite z-score (in the assay on Sam68 (KHDRBS1); in [7]; in [8]) were 0.695, 0.664 and -0.61, respectively. Further, in assay [1], the composite Z-score was -0.452 (inactive).
For the compound `O=C1OCCC=C1C(O)CCc1ccccc1` (stereo not given), the composite z-score with Albumin (Bos taurus) is -0.561; in [2], -0.158; in assay [3] it was -0.145; in [4], 0.192; in assay [5], -0.215; in assay [6], 0.181. Moreover, the composite z-score in the assay on Sam68 (KHDRBS1) is -0.0924; in [7], 0.575; in assay [8], -0.0631. The composite Z-score in assay [1] is 0.149 (inactive).
For `C#CCCCON=C1C[C@@H](O)[C@@H](O)[C@@H]2[C@@H]3C(=O)N(Cc4ccccc4)C(=O)[C@@H]3CC[C@@H]12`, the composite z-score with Albumin (Bos taurus) is 0.745; in assay [2], -0.03; in assay [3], -0.178; in [4], -0.103; in [5] it was -0.0919; in [6], -0.0209. Moreover, the composite z-score in the assay on Sam68 (KHDRBS1) is -0.492; in [7], 0.0362; in assay [8], -0.324. Also, the composite Z-score in assay [1] is 0.23 (inactive).
In the case of `COc1ccc(O[C@@H]2[C@H](O)CO[C@@H]2C=Cc2ccccc2)cc1`, the composite z-score with Albumin (Bos taurus) was -0.0176; in assay [2] it was -0.0343; in assay [3], -0.115; in assay [4], -0.053; in assay [5], -0.39; in assay [6], 0.0909. The composite z-score came to 0.0255 with Sam68 (KHDRBS1), 0.211 in assay [7] and 0.37 in assay [8]. In [1], the composite Z-score is 0.0831 (inactive).
Take `CCC1=NOC(CCC2CC(OC(=O)NCc3cccc4c3OCO4)CC3(CCCC(COC(=O)NCCc4ccccc4OC)O3)O2)C1` (stereo not given): the composite z-score with Albumin (Bos taurus) was 0.946; in assay [2], 0.134; in assay [3], -0.122; in [4], 0.45; in assay [5], 1.24; in [6], 0.19. Besides, the composite z-score with Sam68 (KHDRBS1) was 1.31; in [7] it was -0.14; in [8] it was 0.722. Besides, the composite Z-score in assay [1] was 0.632 (inactive).
Regarding `CC(CCC(=O)OC[C@H]1O[C@H](C#Cc2ccccc2)C=C[C@@H]1Oc1ccc(C)cc1)=NO[C@H](C)c1cn([C@H](CO)Cc2ccccc2)nn1`, the composite z-score with Albumin (Bos taurus) was 0.276; in assay [2] it was -0.0847; in assay [3], -0.0966; in assay [4] it was -0.0419; in [5], 0.757; in [6], 0.0395. Also, the composite z-score in the assay with Sam68 (KHDRBS1) was 1.12; in assay [7] it was 0.569; in assay [8], 0.79. Also, the composite Z-score in [1] is 0.392 (inactive).

The values are drawn from PubChem BioAssay.
